Screening data: PubChem, National Center for Advancing Translational Sciences (NCATS)
The full list was thinned out, with hits kept by preference.
MBNL1 CUG block – MBNL1-poly(CUG) RNA binding inhibition. AID 2675. Q9NR56. hit rate 0.036% among 280,000. TR-FRET MBNL1-His/biotin-(CUG)12 binding, 665/545 ratio. Potency, µM (series often up to 57.5 µM), actives largely listed as inhibitors; active means well fitted inhibition curve with a large enough effect in the signal ratio, with a control signal flat, not every such curve was filed as active; inconclusive means small, poorly fitted or top-dose-only effect, or effect the other way, or a change in a side signal; inactive means no such curve, though single readings can be large or run the other way; the % refers to the signal ratio
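TR-FRET between His-tagged MBNL1 and biotin-(CUG)12 RNA, detected with Tb anti-His antibody (0.055 ng/ul) and streptavidin-XL665 (5 nM), 60 min at room temperature. Compounds titrated 92 nM to 58 uM; 665/545 nm ratio normalized to buffer and complex controls.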
Rango release inh – prevents RanGTP from dissociating the Rango-importin beta complex. O95149+P62826. Biochemical FRET Rango-importin beta, RanGTP-induced dissociation. Potency, µM (top dose mostly 46.1 µM). hit rate 0.071% among 340,000; further: nearly all actives have a fitted effect of over 45% in size
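FRET read at 45 min, room temperature: inhibitors block the CFP/YFP signal rise when RanGTP (0.6 uM Ran, 2 mM GTP, 0.2 uM RCC1) frees Rango (0.1 uM) from importin beta (0.25 uM). Pre-read after 5 min compound exposure flags interference.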
Rango-impB inh – prevents formation of the Rango-importin beta complex | AID 540263 | Rango CFP/YFP FRET sensor + importin beta, 45 min | hit rate 0.031% among 340,000 | Potency, µM (highest dose often 92.2 µM) | Q14974; further: nearly all actives have a fitted effect of over 15% in size
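FRET biosensor (snurportin 1 IBB flanked by EYFP and cerulean), 50 nM, with compound 5 min, then 0.125 microM importin beta in PBS, 1 mM DTT, 0.02% Tween-20, 0.1% BSA. CFP/YFP ratio read after 45 min at room temperature; pre-read flags interference.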
CBFb-RUNX1 inh – CBF-beta/RUNX1 interaction disruption; AlphaScreen CBFb-His/RUNX1-biotin binding, biochemical; Potency, µM (doses to about 59.8 µM), most hits filed as inhibitors; 230,000 tested, under 10 active; active means well fitted curve in the direction sought with a large enough effect; inconclusive means small, poorly fitted or top-dose-only effect, or effect the other way, or another doubt; inactive means no such curve, though single readings can be large or run the other way
Target sequence (Q01196 whole entry, looked up): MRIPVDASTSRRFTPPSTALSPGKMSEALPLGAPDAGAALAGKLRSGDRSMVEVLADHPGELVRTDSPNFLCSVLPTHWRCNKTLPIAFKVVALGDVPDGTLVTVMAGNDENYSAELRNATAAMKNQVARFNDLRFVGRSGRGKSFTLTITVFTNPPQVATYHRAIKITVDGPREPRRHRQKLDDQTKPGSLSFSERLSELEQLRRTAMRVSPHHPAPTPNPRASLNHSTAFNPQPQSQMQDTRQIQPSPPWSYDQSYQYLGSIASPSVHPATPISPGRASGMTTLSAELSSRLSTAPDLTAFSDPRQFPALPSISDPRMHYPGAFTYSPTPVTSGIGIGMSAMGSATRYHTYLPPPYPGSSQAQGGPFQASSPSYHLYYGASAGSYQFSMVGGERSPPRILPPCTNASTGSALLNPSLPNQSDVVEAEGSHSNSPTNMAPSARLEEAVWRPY
Target sequence (Q13951 whole entry, looked up): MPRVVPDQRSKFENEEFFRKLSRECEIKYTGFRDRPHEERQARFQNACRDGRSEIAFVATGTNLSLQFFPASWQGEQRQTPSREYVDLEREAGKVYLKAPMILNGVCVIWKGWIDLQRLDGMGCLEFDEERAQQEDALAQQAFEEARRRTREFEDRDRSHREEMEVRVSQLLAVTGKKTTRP
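Read-out: AlphaScreen. Format: His-CBF-beta with biotinylated RUNX1 (30 nM each) preincubated 20 min, compound 15 min, Ni-chelate plus streptavidin beads 90 min; room temperature throughout.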
ClpP mod – qHTS Assay for Activators of ClpP; AID 651965, 2013; Potency, µM (top dose mostly 57.5 µM); purified B. subtilis ClpP, FRET peptide cleavage, 20 min; ATP-dependent Clp protease proteolytic subunit (Bacillus subtilis (strain 168)), P80244; hit rate 1.9% among 340,000; active means well fitted falling curve with a large enough effect; inconclusive means small, poorly fitted or top-dose-only effect; inactive means no such curve, though single readings can be large or run the other way; further: the source files actives as falling curves though it sought activators and does not explain the sign; nearly all actives have a fitted effect of over 65% in size
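Purified B. subtilis ClpP, 10 microg/mL final in Tris/HCl pH8 with KCl, BSA, glycerol and Tween-20, cleaved an Abz/nitrotyrosine-quenched decapeptide. Fluorescence (ex 320, em 430) was read at 0 and 20 min at room temperature. Delta was normalized to 5.8 microM ADEP and DMSO/no-enzyme controls.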
Hits are given with their value; . = inactive; ? = inconclusive; / = no result shown; [ ] = remark or other dose. Unless noted, the call rests on the fitted dose curve.

SMILES	MBNL1 CUG block	Rango release inh	Rango-impB inh	CBFb-RUNX1 inh	ClpP mod
Cc1c(C(=O)Nc2ccc3oc(-c4cccnc4)nc3c2)oc2ccccc12	.	.	.	.	8.91µM
Cc1nc2ncnn2c(C)c1CCC(=O)NCc1ccccc1Cl	/	/	/	/	.
Cc1ccccc1NC(=O)Cn1c(=O)n(CCCCCC(=O)NCc2ccc3c(c2)OCO3)c(=O)c2sccc21	/	/	/	/	.
COc1cc(-c2nc(-c3ccccc3)c(-c3cccs3)[nH]2)cc(OC)c1OC	.	.	.	.	31.6µM
CCOC(=O)C1=C(CS(=O)(=O)c2ccc(F)cc2)NC(=O)NC1c1ccc(OCC)c(OC)c1 (stereo unspecified)	/	/	/	/	.
O=C(NCCc1ccccc1)c1c(O)c2ccccc2[nH]c1=O	.	.	.	/	/
Cc1ccc(C(c2c(NC(=O)c3ccco3)sc(C)c2C)N2CCOCC2)cc1 (stereo unspecified)	/	/	/	/	.
Cc1cc2n(n1)C(c1ccc(O)cc1)Nc1ccccc1-2 (stereo unspecified)	.	.	.	.	28µM
COc1ccc(SCC(Cc2ccccc2)N2CCN(CC(C)C)CCC2=O)cc1 (stereo unspecified)	/	/	/	.	/
COc1ccc(/C=C/c2nc(C#N)c(NC3CCCCC3)o2)cc1OC	/	/	/	/	.
CCOc1cc(/C=C2\CN(C)C/C(=C\c3ccc(O)c(OCC)c3)C2=O)ccc1O	.	.	?	/	.
CCOC(=O)c1c(-c2ccccc2)oc2ccc(OC)cc12	.	.	.	?	10µM
CC(CCc1ccccn1)C(=O)c1ccccc1 (stereo unspecified)	/	.	.	/	.
CCOC(=O)C(NC(C)=O)(Nc1ccc(F)cc1)C(F)(F)F (stereo unspecified)	.	.	.	.	20µM
COc1ccc(-c2nc(C#N)c(NCc3ccccc3Cl)o2)cc1OC	.	.	?	.	?
CCOC(=O)c1c(NC(=O)CCCOc2ccc(C(C)(C)C)cc2)sc2c1CCCC2	/	/	/	/	.
O=C(CSc1nc2c(cnn2-c2ccc(F)cc2)c(=O)[nH]1)Nc1ccc(Br)cc1	/	/	/	/	.
COc1ccc(CNc2oc(-c3ccc(COc4ccc(OC)cc4)o3)nc2C#N)cc1	/	/	/	/	22µM
CCc1ccc(S(=O)(=O)c2cn(Cc3ccccc3)c3cc(N4CCCC4)c(F)cc3c2=O)cc1	/	/	/	/	2.8µM
COc1ccc(-c2nc(CS(=O)CC(=O)NCCc3ccccc3)c(C)o2)cc1OC (stereo unspecified)	/	/	/	/	16µM
CCOc1cc2[nH]c(=S)n(CCCC(=O)NCc3ccco3)c(=O)c2cc1OCC	.	.	.	.	.
Cc1c(C(=O)Nc2cccc(-c3nc4ccccc4s3)c2)oc2ccccc12	/	/	/	/	22.4µM
COc1ccc(-c2nc3cnccn3c2Nc2ccc(C)cc2)cc1	?	?	?	.	.
Cc1ccc(OCCC(=O)NCCc2ccc(S(N)(=O)=O)cc2)cc1	/	.	.	.	13µM
O=C(c1ccccc1)C(CCc1ccccn1)CCc1ccccn1	/	.	.	/	3.55µM
SMILES	MBNL1 CUG block	Rango release inh	Rango-impB inh	CBFb-RUNX1 inh	ClpP mod
O=S(=O)(c1ccccc1)N1CCN(c2nc(-c3cccs3)nc3ccccc23)CC1	.	/	/	.	?
COc1cccc(/C=C2/CN(C)CC3=C2OC(N)=C(C#N)C3c2cccc(OC)c2)c1 (stereo unspecified)	.	21µM	?	.	.
CCOC(=O)c1ccc(N2CCN(c3ccc(F)cc3)CC2)c(NC(=O)Nc2ccc(CC)cc2)c1	/	/	/	/	.
CCc1ccc(NC(=O)CCCc2nnc3n(CC(C)C)c(=O)c4sccc4n23)cc1	/	/	/	/	.
COCCn1c(C)cc(O)c(C(c2ccccc2)N2CCC(C)CC2)c1=O (stereo unspecified)	/	/	/	/	.
CCOC(=O)[C@@H](C)N(C(=O)OC(C)(C)C)S(=O)(=O)N(Cc1ccccc1)[C@@H](C(=O)OC)C(C)C	/	/	/	/	.
CC1CCN(c2nc(-c3ccncc3)nc3ccccc23)CC1	.	.	.	.	.
COc1ccc([C@]23Cc4cc(OC)c(OC)cc4C(O2)c2c(cc(C)oc2=O)O3)cc1	.[11.5 µM]	/	/	/	/
CCn1c(=O)[nH]c2ccccc2c1=O	.	.	.	.	.
CCNc1oc(-c2ccc(COc3ccc(Cl)cc3)o2)nc1C#N	/	/	/	/	.
CC(=O)c1ccc(N2CCN(C(=O)c3cc4ccc5cccnc5c4[nH]3)CC2)cc1	/	/	/	/	.
CCC(=O)c1ccc(OCC(=O)Nc2nc(-c3cccnc3)cs2)cc1	/	.	.	/	32µM
CCc1ccc(-n2nc(CO)c(C(=O)NCCCc3ccccc3)n2)cc1	/	/	/	/	28µM
Cc1ccsc1C1NC(=O)c2ccccc2N1 (stereo unspecified)	.	.	.	.	16µM
COc1ccc(CNC(=O)c2c(O)c3cc(OC)c(OC)cc3[nH]c2=O)cc1OC	.	.	.	/	7.94µM
c1ccc(-c2cc(-c3nc4ccccc4[nH]3)c3ccccc3n2)cc1	.	.	.	.	18µM
O=C(NCc1cccc(Cl)c1)c1ccc(-c2ccc(F)c(F)c2)c2ccoc12	/	/	/	/	15.8µM
C=CCN1C(=O)c2ccc(C(=O)N(C)CC(=O)Nc3ccccc3Br)cc2C1=O	?	.	.	/	22µM
O=C(NCCc1csc(-c2cccc(F)c2)n1)c1ccccc1C(F)(F)F	/	/	/	/	.
Cc1ccccc1OCCC(=O)Nc1cccc(S(=O)(=O)Nc2ccccc2Cl)c1	.	.	.	.	14µM
CCc1ccc(-n2nc(CO)c(C(=O)NC)n2)cc1	/	/	/	/	14µM
Cc1c(C(=O)C(=O)N2CCN(C)CC2)c2ccccc2n1C	.	.	.	.	13µM
CC1=C(C(=O)OC2CCCCC2)C(c2ccccc2)NC(=O)N1 (stereo unspecified)	.	.	.	/	2.82µM
O=C(Cn1c(=O)n(-c2ccc(F)c(Cl)c2)c(=O)c2sc3ccccc3c21)NC1CCCCC1	/	/	/	/	.
COc1cc2nc(N3CCN(C)CC3)nc(NC(C)C)c2cc1OC	/	/	/	/	.
